Several values for one entry are separate records, joined by “and”; a condition that tells them apart may be missing. Equal entries are not always repeated. Inconclusive results are not listed. Entries that show only a call come without a potency. A structure can be active in one record and inactive in another. A number with no mark means an inactive call. Activity calls are given as the source filed them. Calls come from the whole dose curve; as a rule, active = well fitted inhibition curve with a large enough effect; inconclusive = small, poorly fitted or top-dose-only effect; inactive = flat fitted curve, though single readings scatter.
How the values were obtained:
[1] = test system: CRL-7250; experiment: Cytotoxic Profiling of Annotated Libraries Using Quantitative High-Throughput Screening (AID 1296008); conditions: Five cell lines viability, CellTiter-Glo ATP luminescence, 48-72 h; max response: stronger effect = lower value
Procedure, shortened: (§1)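 Cytotoxicity was measured as CellTiter-Glo ATP luminescence, read after 10 min at room temperature. Compound treatment of the cells lasted 48 or 72 hr at 37 degrees Celsius in a qHTS format.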

[2] = test system: HEK293; experiment: as above; conditions: Five cell lines viability, CellTiter-Glo ATP luminescence, 48-72 h; max response: stronger effect = lower value
Procedure, shortened: as §1

[3] = test system: HaCat; experiment: as above; conditions: Five cell lines viability, CellTiter-Glo ATP luminescence, 48-72 h; max response: stronger effect = lower value
Procedure, shortened: as §1

[4] = test system: KB-3-1; experiment: as above; conditions: Five cell lines viability, CellTiter-Glo ATP luminescence, 48-72 h; max response: stronger effect = lower value
Procedure, shortened: as §1

[5] = test system: NIH3T3; experiment: as above; conditions: Five cell lines viability, CellTiter-Glo ATP luminescence, 48-72 h; max response: stronger effect = lower value
Procedure, shortened: as §1

[6] = test system: HEK293T; experiment: qHTS assay to identify novel small-molecules to repurpose for Merkel cell carcinoma treatment (AID 1296009); conditions: MCC and control cell lines, CellTiter-Glo viability, 72 h; at 44.8 µM (top of the series) unless noted
Procedure, shortened: (§2)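 After compound transfer in DMSO, plates were kept 72 hr at 37 degree celsius. Luminescent ATP signal from CellTiter-Glo served as viability measure, normalized against DMSO and no-cell controls.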

[7] = test system: MCC-13; experiment: as above; conditions: MCC and control cell lines, CellTiter-Glo viability, 72 h; series mostly up to 46 µM
Procedure, shortened: as §2

[8] = test system: MCC-26; experiment: as above; conditions: MCC and control cell lines, CellTiter-Glo viability, 72 h; series mostly up to 46 µM
Procedure, shortened: as §2

[9] = test system: MKL-1; experiment: as above; conditions: MCC and control cell lines, CellTiter-Glo viability, 72 h; series mostly up to 46 µM
Procedure, shortened: as §2

[10] = test system: HACAT; experiment: as above; conditions: MCC and control cell lines, CellTiter-Glo viability, 72 h; series mostly up to 44.8 µM
Procedure, shortened: as §2
Note: nearly all actives have a fitted effect of over 60% in size.
Potency is the fitted concentration of half-maximal effect.

Row | Compound | max response [1] | outcome [1] | outcome [2] | max response [3] | max response [4] | max response [5] | outcome [6] | Potency [7] | Potency [8] | Potency [9] | outcome [3] | outcome [4] | outcome [5] | Potency [10] | max response [2] | Potency [2] | Potency [1] | Potency [3] | Potency [4] | Potency [5]
1 | CNC(=O)c1ccc(-c2cnc3ncc(Cc4ccc5ncccc5c4)n3n2)cc1F | -2.64% | inactive | inactive | -3.74% and -10.2% | 3.93% and 3.42% | -7.6% and -25.4% | inactive | inactive | inactive | inactive |  |  |  |  |  |  |  |  |  | 
2 | CCCn1c(=O)c2[nH]c(-c3cnn(Cc4cccc(C(F)(F)F)c4)c3)nc2n(CC)c1=O | -9.35% |  | inactive | -0.725% | 0.919% | 1.05% | inactive | inactive | inactive | inactive | inactive | inactive | inactive | inactive |  |  |  |  |  | 
3 | COc1ccc(-n2nc(C(N)=O)c3c2C(=O)N(c2ccc(N4CCCCC4=O)cc2)CC3)cc1 | -14% and -8.05% |  |  | -4.25% | 6.22% and -0.472% | -1.07% and 4.24% |  | inactive |  | inactive | inactive |  |  | inactive | 2.24% |  |  |  |  | 
4 | Clc1ccc2ncc(-c3cccc(NC4CNC4)n3)n2c1 |  | inactive | inactive |  |  |  | inactive | inactive | inactive |  | inactive | inactive | inactive | inactive |  | 18700 nM (active) |  |  |  | 
5 | COc1ccc2c(OCc3nnc4ccc(-c5ccccc5)nn34)ccnc2c1 | -1.03% | inactive | inactive |  | -1.11% and 9.78% | -4.81% and -9.25% | inactive | inactive | inactive | inactive | inactive |  |  | inactive |  |  |  |  |  | 
6 | Cc1ccc(NC(=O)C2(c3ccc4c(c3)OC(F)(F)O4)CC2)nc1-c1cccc(C(=O)O)c1 | -5.91% |  |  | -0.152% |  |  | inactive | 1180 nM (active) | 833 nM (active) |  |  | inactive | inactive |  |  |  | 187 nM (active) | 418 nM (active) | 52.6 nM (active) | 93.5 nM (active)
7 | CCCNC(=O)Nc1ccc(Oc2ncnc3cc(OC)c(OC)cc23)cc1Cl | -26.7% and 2.06% |  | inactive | 0.131% and 2.87% | 4.92% | -7.41% and 0.662% | inactive | inactive | inactive | inactive |  |  |  |  | -15.3% |  |  |  |  | 
8 | O=C(O)CCCc1c[nH]c2ccccc12 | -4.82% | inactive |  | 4.3% and 3.03% | 0.51% | -1.55% and 2.66% |  | inactive | inactive | inactive |  | inactive |  |  | -0.171% and -7.8% |  |  |  |  | 
9 | CN(C)CC(C)(C)CNc1nn2c(-c3ccccc3)nnc2cc1C1CCC1 | -13.8% | inactive |  | -29.4% and -5.55% | 9% | -0.774% | inactive | inactive |  | 935 nM (active) |  | inactive |  |  |  |  |  |  |  | 
10 | CCCCCCCCCC(=O)N[C@@H](Cc1c[nH]c2ccccc12)C(=O)N[C@H](CC(N)=O)C(=O)N[C@@H](CC(=O)O)C(=O)N[C@@H]1C(=O)NCC(=O)N[C@@H](CCCN)C(=O)N[C@@H](CC(=O)O)C(=O)N[C@H](C)C(=O)N[C@@H](CC(=O)O)C(=O)NCC(=O)N[C@H](CO)C(=O)N[C@@H]([C@@H](C)CC(=O)O)C(=O)N[C@@H](CC(=O)c2ccccc2N)C(=O)O[C@@H]1C |  | inactive | inactive | -26.3% |  | -13.2% | inactive | inactive |  | inactive | inactive | inactive | inactive | inactive | 3.78% |  |  |  |  | 
11 | Nc1nc(NCCNc2ncc(-n3ccnc3)c(-c3ccc(Cl)cc3Cl)n2)ccc1[N+](=O)[O-] | -3.28% |  |  |  |  | 4.08% |  | inactive |  | inactive | inactive | inactive | inactive | inactive | 4.96% |  | 5800 nM (active) |  | 20600 nM (active) | 
12 | O=C1CCC[C@@H]2[C@H]3CCC[N+]4([O-])CCC[C@@H](CN12)[C@@H]34 (some centres not stated) | 2.61% | inactive |  | 2.01% | -0.364% and 8.14% | -2.91% |  | inactive |  | inactive | inactive |  | inactive | inactive | 0.171% |  |  |  |  | 

— PubChem BioAssay (NCATS)
